# Measurements taken from PubChem BioAssay AID1851 (National Center for Advancing Translational Sciences (NCATS), 2009).
# Several values for one entry are separate records, joined by “and”; a condition that tells them apart may be missing. Equal entries are not always repeated. Out of some 16,000 compounds screened, about 4,000 (25%) were called active. About 26% were inconclusive and are not listed. Calls come from the whole dose curve; as a rule, active = well fitted curve in the direction sought with a large enough effect; inconclusive = small, poorly fitted or top-dose-only effect, or effect the other way; inactive = no such curve, though single readings can be large or run the other way. Not all results are given here. More than one record can exist for a structure, and the calls need not agree.
# Target: Cytochrome P450 2C9 (Homo sapiens) (UniProt P11712)
# Sequence (P11712 whole entry, looked up): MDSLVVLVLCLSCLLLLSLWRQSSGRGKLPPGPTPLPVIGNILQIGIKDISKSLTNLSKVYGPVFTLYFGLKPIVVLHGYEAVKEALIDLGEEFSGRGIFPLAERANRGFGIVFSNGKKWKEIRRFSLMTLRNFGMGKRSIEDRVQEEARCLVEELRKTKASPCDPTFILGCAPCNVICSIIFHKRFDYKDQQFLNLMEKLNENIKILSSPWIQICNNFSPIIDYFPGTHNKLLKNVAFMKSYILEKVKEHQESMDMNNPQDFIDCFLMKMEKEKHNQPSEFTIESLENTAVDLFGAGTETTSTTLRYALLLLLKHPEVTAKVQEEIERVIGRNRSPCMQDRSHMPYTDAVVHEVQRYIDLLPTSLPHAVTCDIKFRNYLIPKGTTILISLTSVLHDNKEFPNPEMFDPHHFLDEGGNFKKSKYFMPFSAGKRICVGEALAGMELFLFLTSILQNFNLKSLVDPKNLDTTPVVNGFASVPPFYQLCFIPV
# Test: Cytochrome panel assay with activity outcomes
# Details: recombinant CYP, pro-luciferin dealkylation, luminescence, p450-cyp2c9; series mostly up to 57.1 µM
# % is set by controls: 0 for no effect and ±100 for the full control effect.
Structure (SMILES),"activity, negative = inhibition",AC50
c1ccc(-c2nc(CSc3n[nH]c(-c4cccs4)n3)cs2)cc1,,20 µM (active)
NC(N)=NN=Cc1c(Cl)cccc1Cl,,inactive
Cc1ccc(C)c(N(CC(=O)NC2CCCC2)C(=O)c2cc3cc4cccc(C)c4nc3s2)c1,,0.447 µM (active)
O=S(=O)(C=C(c1ccccc1)c1ccccc1)c1ccccc1,,7.08 µM (active)
COc1ccc(OC)c2[nH]c(=O)c(CCNS(=O)(=O)c3ccc(Cl)cc3)cc12,,2.24 µM (active)
Cc1nc2ccccc2n1CC(=O)N/N=C\c1ccccn1,,inactive
CN1CCC2(CC1)CCN(S(=O)(=O)c1ccccc1)CC2,,inactive
COc1ccc2c(Cl)c(-c3nnco3)sc2c1,,inactive
CC(C)=CCNc1ncnc2nc[nH]c12,-9.02% [at 11.4 µM] (inactive),
COc1ccc(CNc2ncncc2-c2ccccc2CN(C)C)c(OC)c1,-5.35% [at 2.29 µM] (inactive),
CCCCOc1ccc(/C=C/C(=O)NCCc2nc3ccccc3[nH]2)cc1,,6.31 µM (active)
CN(C)c1ncc2nc(-c3cccs3)c(=O)n(C[C@H]3CCCO3)c2n1,,inactive
Cc1ccccc1-c1cncnc1Nc1ccccc1,-13.5% [at 2.29 µM] (inactive),
c1ccc2nc(C3=NCCN3)ccc2c1,,inactive
Cc1ccc(OCCNC(=O)c2cc(-n3cnnc3)ccc2Cl)cc1C,,11.2 µM (active)
N#Cc1ccc(C2=NC(C(F)(F)F)(C(F)(F)F)c3c(n(Cc4ccco4)c(=O)[nH]c3=O)N2)cc1,,0.398 µM (active)
CCNC(=O)C/C(C)=N/NC(=O)C12CC3CC(CC(C3)C1)C2,,inactive
COc1ccc(C(=O)Nc2ccc3c(c2)nc(CN2CCN(C(C)=O)CC2)n3C)cc1,,inactive
CCOC(=O)c1c(NC(=O)CSc2nnnn2C)sc(C)c1C,,22.4 µM (active)
c1ccc(CSc2nnc3c4ccccc4c4ccccc4c3n2)cc1,-1.66% [at 11.4 µM] (inactive),
CC(=O)Nc1c(C(=O)N2CCOCC2)cnn1-c1ccc(C)c(C)c1,,inactive
O=C(Nc1cccc(F)c1)N1CCC2(CC1)CCN(C(=O)c1csnn1)CC2,,inactive
CCc1ccccc1OC[C@@H](O)CN[C@H]1CCCc2ccccc21,,inactive
CN(C)c1ccc(-c2cc(NCc3ccccc3)ncn2)cc1,-5.31% [at 2.29 µM] (inactive),

Structure (SMILES),"activity, negative = inhibition",AC50
COC(=O)C/C=C\[C@@H](C)[C@@H](/C=N\O[C@@H](C)c1cn([C@H]2COC[C@H]2O)nn1)OC,-15.9% [at 11.4 µM] (inactive),
CO[C@H]1C[C@@H](O[C@@H]2[C@H](C)[C@H](O[C@@H]3O[C@@H](C)C[C@@H](N(C)C)[C@@H]3O)[C@H](C)C[C@]3(CO3)C(=O)[C@H](C)[C@H](O)[C@H](C)[C@H](C)OC(=O)[C@@H]2C)O[C@@H](C)[C@H]1O,,inactive
COc1ccc(C(=O)N2CCC3(CCCN(C)C3)CC2)cc1,,inactive
CCOC(=O)N1CCN(c2c(-c3ccccc3)c3cc(Cl)ccc3[nH]c2=O)CC1,,1.26 µM (active)
N#CC(c1ccc(Cl)cc1)c1nc2ccccc2nc1C(F)(F)F (stereo not drawn),,1.41 µM (active)
CC1(C)CC(=O)C2=C(C1)Oc1nc3ccccc3cc1C2C(C#N)C#N (stereo not drawn),,3.55 µM (active)
CCOC(=O)CCc1c(C)nc2ncnn2c1C,,inactive
Cc1ccccc1-c1cc(C(=O)n2cccn2)c2cc(Cl)ccc2n1,,5.01 µM (active)
CC[C@@]1(O)C(=O)OCc2c1cc1n(c2=O)Cc2cc3c(CN(C)C)c(O)ccc3nc2-1,-1.39% [at 11.4 µM] (inactive),
Nc1nc2c(ncn2[C@@H]2C=C[C@@H](CO)C2)c(=O)[nH]1,3.99% [at 11.4 µM] (inactive),
CC(C)C(=O)N/N=C/c1ccc(OCc2ccccc2)cc1,,inactive
CC(C)NNC(=O)c1ccncc1,,inactive
O=C1CC(c2cccc(F)c2)SC(N(c2ccccc2)c2ccccc2)=N1 (stereo not drawn),,10 µM (active)
CN(CC(=O)O/N=C(\N)c1ccccn1)S(=O)(=O)c1ccccc1,,inactive
O=C(OCCNC(=O)c1ccc2ccccc2n1)c1ccc(F)cc1,,10 µM (active)
OCCNCCCOc1cccc(Cl)c1Cl,,inactive
Fc1ccc(-c2ccnc3nc(N4CCOCC4)nn23)cc1,,inactive
COc1ccc(-n2c(=O)c(-c3ccc(F)cc3)nc3cnc(N4CCOCC4)nc32)cc1,,inactive
O=[N+]([O-])c1ccccc1/C=N/n1c(COc2ccccc2)n[nH]c1=S,,3.55 µM (active)
O=S(=O)(Nc1ccc2oc(-c3ccccc3)nc2c1)c1ccccc1,,0.794 µM (active)
Cc1n[nH]c(=O)n1-c1cccc(C(F)(F)F)c1,,inactive
CC1=NN(c2ccc(F)cc2)C(=O)C1C(c1cccc(O)c1)c1c(C)[nH]n(-c2ccc(F)cc2)c1=O (stereo not drawn),,4.47 µM (active)
O=C(O)C1CCCCC1C(=O)Nc1ccccc1Cl (stereo not drawn),,inactive
Cc1ccc(Cl)c(Nc2ccccc2C(=O)O)c1Cl,,7.94 µM (active) and 1.26 µM (active)

Structure (SMILES),"activity, negative = inhibition",AC50
Cc1ccc(C(=O)NNC(=O)C2CCCN(c3ncccn3)C2)cc1 (stereo not drawn),,inactive
Cc1cc(C)n(-c2cc(N3CCN(C(=O)c4ccc(C(C)(C)C)cc4)CC3)ccc2[N+](=O)[O-])n1,,3.98 µM (active)
CC1=C(\C=C/C(C)=C/C=C\C(C)=C\C(=O)O)C(C)(C)CCC1,,10 µM (active) and inactive
CC(=O)C[C@H](O)[C@@H](NC(=O)OC(C)(C)C)C(C)C,-4.41% [at 11.4 µM] (inactive),
N[C@@H](C(=O)O)c1ccc(C(=O)O)cc1,,inactive
FC(F)(F)c1ccccc1-c1cc(NCCN2CCOCC2)ncn1,26.8% [at 2.29 µM] (inactive),
CO[C@@H]1/C=C\CC(=O)N[C@@H](C)C(=O)OC[C@H](NS(=O)(=O)c2ccc(C)cc2)[C@H](C)/C=C\CC(=O)OC[C@H]1C,14.6% [at 11.4 µM] (inactive),
Cc1c(/C=N/NC(=O)c2ccc3c(c2)OCO3)cnn1C,,inactive
N[C@@H](Cc1ccccc1)C(=O)O,13.9% [at 11.4 µM] (inactive),
CC1=NOC(=O)/C1=C\c1ccc(-c2ccc(Cl)cc2Cl)o1,,10 µM (active)
CC(C)(C)N(NC(=O)c1ccccc1)C(=O)c1cccc(C(=O)N(NC(=O)c2ccccc2)C(C)(C)C)c1,,15.8 µM (active)
COC(Cn1c(C)c(C(C)=O)c(C(C)=O)c1C)OC,,inactive
Cc1ccc2nc(NC(=O)COC(=O)CSc3nc(C)cc(C)n3)sc2c1,,3.98 µM (active)
CC1(C)OCC([C@H](O)C2=CCCCC2=O)CO1,2.86% [at 11.4 µM] (inactive),
CN(C)CCCNC(=O)c1cc2c3ccccc3n(C)c2s1,,inactive
COc1ccccc1NC(=O)C1=C(C)Nc2nc(-c3ccc(N(C)C)cc3)nn2C1c1ccncc1 (stereo not drawn),,8.91 µM (active)
COc1cccc(Cn2c(=O)c(-c3cc(F)cc(F)c3)nc3cnc(N4CCNCC4)nc32)c1,,7.94 µM (active)
CCOC(=O)N1CCN(C(=O)C(C)SCc2ccccc2)CC1 (stereo not drawn),,3.55 µM (active)
Cn1nnnc1SCc1ccccc1[N+](=O)[O-],,inactive
O=C(Nn1cc(C(=O)N2CCN(c3ccccc3F)CC2)c2ccccc2c1=O)c1cnccn1,,4.47 µM (active)
O=C1C=C(NCC2CCCO2)C2(CCCCC2)O1 (stereo not drawn),,inactive
O=S(=O)(c1ccccc1S(=O)(=O)N1CCCCC1)N1CCCCC1,,28.2 µM (active)
CO[C@@H](NC(N)=O)C(=O)O,25.8% [at 11.4 µM] (inactive),
COc1ccc(-c2cc(C(F)(F)F)nc(N3CCCCC3)n2)cc1OC,,10 µM (active)

Structure (SMILES),"activity, negative = inhibition",AC50
Cc1cccc(OCCn2c(S(=O)(=O)O)nc3ccccc32)c1,,5.62 µM (active)
Cc1ccc(CN2CC34C=CC(O3)C(C(=O)NCc3ccco3)C4C2=O)cc1 (stereo not drawn),,inactive
N[C@@](CC(=O)O)(Cc1ccccc1)C(=O)O,-1.82% [at 11.4 µM] (inactive),
CON(c1nc(N(C)C)nc(N(C)C)n1)S(=O)(=O)c1ccccc1Cl,,11.2 µM (active)
O=c1onc2n1-c1cc(Br)ccc1OC2,,inactive
Fc1ccc2nc(Nc3nc4c(s3)CCCC4)sc2c1,,14.1 µM (active)
COc1ccc(C(=O)N/N=C2/SCC(=O)N2Cc2ccc3c(c2)OCO3)cc1OC,,14.1 µM (active)
O=C(c1cc(C(F)(F)F)cc(C(F)(F)F)c1)N1CCC[C@@]2(CCN(Cc3ccccc3)C2)C1,,inactive
Cc1ccc(C(N)=Nc2ccccc2)cc1,3.59% [at 11.4 µM] (inactive),
CC(C)c1cc(CN(C)C)c(O)c(C(C)(C)C)c1,1.03% [at 11.4 µM] (inactive),
O=C(CN1CCN(c2ccc(Cl)cc2)CC1)Nc1cccc(F)c1,,2.82 µM (active)
Cn1c(/C=N/NC(=O)c2ccccc2Br)nc2ccccc21,,2 µM (active)
COc1cc2nc(N3CCN(C(=O)[C@@H]4CCCO4)CC3)nc(N)c2cc1OC,8.56% [at 25.6 µM] (inactive),
COc1cc(C2SCCCCCCCCCCSC(c3ccc(O)c(OC)c3)SCCCCCCCCCCS2)ccc1O (stereo not drawn),10.3% [at 11.4 µM] (inactive),
Cc1nc2cnc(N3CCN(C)CC3)nc2n(C)c1=O,,inactive
O=C(O)c1ccccc1C(=O)Nc1ccc(S(=O)(=O)Nc2nccs2)cc1,-19.3% [at 25.6 µM] (inactive),
COC(=O)C/C=C\[C@@H](C)[C@@H](/C=N\O[C@@H](C)c1cn([C@H](CO)Cc2ccccc2)nn1)NS(=O)(=O)c1ccc(C)cc1,-29.2% [at 11.4 µM] (inactive),
COc1ccccc1CCn1c(=O)c(-c2ccc(F)c(F)c2)nc2cncnc21,,6.31 µM (active)
CCOC(=O)C1=C(c2ccccc2)OC(N)=C(C#N)C1c1ccc(Cl)s1 (stereo not drawn),,inactive
O=c1c(-c2ccc(Cl)cc2)nc2cnc(N3CCNCC3)nc2n1Cc1cccs1,,20 µM (active)
CCCn1c(=O)c2c(ncn2C)n(CCC)c1=O,,inactive
